VDR inhibitor = inhibitors of human vitamin D receptor. VDR-SRC2-3 peptide fluorescence polarization, 2 h. Potency, µM, for inactives: max response, negative = inhibition, most hits filed as inhibitors. hit rate 0.93% among 400,000. P11473; also: potency is read from the fitted curve at half-maximal effect; % is scaled to controls: 0 for no effect and ±100 for the full control effect
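Two reagent solutions held at 4 deg C in the dark were dispensed, compounds pinned at 23 nl, and the mixture incubated 2 h at room temperature. Read-out: fluorescence polarization of VDR–SRC2-3 peptide binding.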
PLK1 PBD block = inhibitors of human PLK1 polo-box domain binding | Plk1 PBD binding of FITC phosphopeptide, fluorescence polarization | hit rate 2.8% among 360,000 | Potency, µM, without a hit: max response, negative = inhibition, usual class: inhibitors; also: potency is read from the fitted curve at half-maximal effect; series mostly up to about 57 µM; % is scaled to controls: 0 for no effect and ±100 for the full control effect; nearly all actives have a fitted effect of over 65% in size
Target sequence (P53350 whole entry, looked up, the tested form may be a part): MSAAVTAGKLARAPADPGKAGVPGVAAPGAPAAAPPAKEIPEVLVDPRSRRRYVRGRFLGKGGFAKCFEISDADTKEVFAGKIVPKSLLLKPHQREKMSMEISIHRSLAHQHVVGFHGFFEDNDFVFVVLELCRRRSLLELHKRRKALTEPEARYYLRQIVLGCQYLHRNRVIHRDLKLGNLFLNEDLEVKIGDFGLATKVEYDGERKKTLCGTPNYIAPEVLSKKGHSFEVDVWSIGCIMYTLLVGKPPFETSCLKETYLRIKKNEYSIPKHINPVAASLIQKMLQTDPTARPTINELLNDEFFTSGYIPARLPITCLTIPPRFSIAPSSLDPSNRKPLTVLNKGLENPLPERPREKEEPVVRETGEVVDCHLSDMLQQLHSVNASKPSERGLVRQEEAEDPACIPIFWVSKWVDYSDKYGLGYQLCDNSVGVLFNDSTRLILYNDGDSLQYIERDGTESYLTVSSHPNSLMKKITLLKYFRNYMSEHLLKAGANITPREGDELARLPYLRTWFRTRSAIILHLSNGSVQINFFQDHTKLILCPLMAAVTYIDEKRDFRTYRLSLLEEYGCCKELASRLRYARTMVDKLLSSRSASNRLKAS
Vif-APOBEC3G blk = blocks the Vif interaction with human APOBEC3G | Q9HC16 | Potency, µM (highest dose often 46.1 µM), inactives show at the top dose activity, negative = active, most hits filed as inhibitors | AID 602310 | hit rate 0.076% among 410,000 | HeLa A3G-eYFP + Vif (tagged APOBEC3G with the HIV-1 protein that degrades it), YFP fluorescence, overnight; also: potency is read from the fitted curve at half-maximal effect; % is scaled to controls: 0 for no effect and ±100 for the full control effect; nearly all actives have a fitted effect of over 60% in size
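HeLa cells stably expressing Vif and C-terminally eYFP-tagged A3G, seeded overnight at 37 deg C, then exposed to compound by pintool overnight at 37 deg C. Rise in yellow fluorescence (Ex 488/Em 500-530, Acumen) marks blocked Vif-driven A3G degradation.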
TSHR antagonist = antagonists of human thyroid stimulating hormone receptor. activity change, negative = inhibition, % at 11.5 µM. TSHR-expressing cells, TSH-stimulated cAMP HTRF, 2 h; active compounds read low. P16473. hit rate 0.2% among 330,000;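 active = activity change below a set negative limit, meaning inhibition stronger than a set level, cut at about -70% in these data; inconclusive = activity change between two set negative limits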; also: % is scaled to controls: 0 for no effect and ±100 for the full control effect
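Antagonism was scored as loss of TSH-driven cAMP in TSHR cells, stimulated with 4nM TSH (EC80) for 2 hours at 37 deg C and detected by homogeneous HTRF competition immunoassay.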
Vif-APOBEC3F blk = Vif-A3F binding inhibition; HeLa A3F-eYFP + Vif (tagged APOBEC3F with the HIV-1 protein that degrades it), YFP fluorescence increase; Potency, µM (highest dose often 46.1 µM), for the others: top-dose activity, negative = active; hit rate 0.2% among 390,000; also: potency is read from the fitted curve at half-maximal effect; % of control where 0% means no effect; nearly all actives have a fitted effect of over 65% in size
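HeLa cells stably expressing A3F-eYFP plus Vif, plated and incubated overnight at 37 deg C, then exposed to compounds overnight at 37 deg C. Blocked degradation read as raised yellow fluorescence (Ex 488/Em 500-530).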
Active calls of the source: *; ? = inconclusive; / = not tested or not shown. Hits are enriched below; roughly 3.1% of the tested compounds scored in any of these assays. Unless noted, calls follow the shape of the dose curve; as a rule, active = well fitted curve in the direction sought with a large enough effect; inconclusive = small, poorly fitted or top-dose-only effect, or another doubt; inactive = no such curve, though single readings can be large; an effect the other way counts as inactive or inconclusive.

SMILES	VDR inhibitor	PLK1 PBD block	Vif-APOBEC3G blk	TSHR antagonist	Vif-APOBEC3F blk
Cc1cc(=O)oc2cc(NC(=O)C(CCCCN)NC(=O)C(CC3CCCCC3)NC(=O)OCC3c4ccccc4-c4ccccc43)ccc12 (stereo not drawn)	-14%	/	/	/	/
O=C(Nc1nc2ccc(F)cc2s1)C1=COCCO1	-21%	-14%	0%	-3	8%
COc1ccccc1-n1cnnc1SCC(=O)c1c[nH]c2ccccc12	?	27µM*	-11%	9	1%
CN1CCOc2cc(S(=O)(=O)N3CCN(c4nc(-c5cccs5)nc5ccccc45)CC3)ccc21	15%	/	/	/	/
CCOc1ccc(NC(=O)COC(=O)c2ccccc2OCC(=O)N(C)C)cc1	/	/	-1%	/	/
C/C(=N\N1C(=O)CSC1=S)c1ccc(Br)cc1	?	5.3µM*	0%	9	-20%
C=CCn1c(SCCC)nc2ccccc2c1=O	-12%	/	5%	/	/
O=[N+]([O-])c1ccc(S(=O)Cc2ccccc2)c([N+](=O)[O-])c1 (stereo not drawn)	?	0.75µM*	-18%	/	13%
Cc1nnc(SC(C)C(=O)NC2CCCCC2)[nH]c1=O (stereo not drawn)	-15%	27µM*	4%	/	1%
Cc1sc2ccccc2[n+]1CCCCBr	/	/	5%	/	/
COc1ccc2[nH]cc(CCNc3ncncc3-c3ccoc3)c2c1	-23%	/	/	/	/
COc1ccc(N=c2nc(-c3ccccc3)n(-c3ccc(C)cc3)s2)cc1	?	/	3%	/	/
CCCc1nc2c(s1)CCc1onc(-c3ccc(OC)cc3)c1-2	?	27µM*	-5%	/	0%
Cc1ccc(/C=C2/CNC/C(=C/c3ccc(C)cc3)C2=O)cc1	?	0%	?	/	?
C#CC1CN(Cc2ccccc2)CC(C#C)N1C (stereo not drawn)	-22%	30µM*	-1%	-4	-11%
O=C(O)CSc1nnc(Cn2nnc3ccccc32)n1CCc1ccccc1	2%	-15%	-2%	8	-1%
COc1cc2c(NC3CCN(C)CC3)nc(N3CCCN(C)CC3)nc2cc1OCCCCCCN(C)C	/	/	4%	/	/
CN(C)C(CNS(=O)(=O)c1cc([N+](=O)[O-])ccc1Cl)c1ccco1 (stereo not drawn)	-2%	27µM*	1%	-14	-12%
O=C(Nc1nccs1)C1CCCN(S(=O)(=O)c2cccnc2)C1 (stereo not drawn)	-26%	21µM*	4%	15	0%
COC(=O)c1ccc(-n2c(C)cc(C(=O)CSc3cccc[n+]3[O-])c2C)cc1	-12%	-1%	0%	-4	7%
COC(=O)c1c(NC(=O)Cn2cnc([N+](=O)[O-])n2)sc2c1CCC(C)C2 (stereo not drawn)	?	19µM*	4%	-5	-9%
O=C(CCCCCN1CCN(c2ccccc2-c2ccccc2)CC1)NC1CCCc2ccccc21 (stereo not drawn)	1%	/	/	-16	/
CCc1nc2nc(C)cc(Nc3ccc(OC)cc3OC)n2n1	-13%	/	2%	/	8%
O=c1c2ccccc2nnn1CSc1nnc(C2COc3ccccc3O2)n1-c1ccccc1 (stereo not drawn)	-12%	-4%	-2%	-15	/
CN(C)c1ccc(NC(=S)c2ccccn2)cc1	-24%	13µM*	1%	8	-8%
SMILES	VDR inhibitor	PLK1 PBD block	Vif-APOBEC3G blk	TSHR antagonist	Vif-APOBEC3F blk
CCOC(=O)C1(c2ccccc2)SC(C(=O)OCC)(c2ccccc2)S1 (stereo not drawn)	/	21µM*	4%	/	-4%
Clc1ccccc1C1CC(c2ccccc2)=Nc2ccccc2N1 (stereo not drawn)	17%	5%	-22%	16	20µM*
CNC(=S)Nc1cc(S(=O)(=O)Nc2cc(Cl)ccc2Cl)ccc1N1CCCC1	17%	?	1%	-2	3%
O=C(CCn1nnc2ccccc21)N1CCC(O)(c2cccc(F)c2)CC1	?	27µM*	0%	16	/
Cc1cc(-c2nnc(SCC(=O)Nc3ccccc3F)n2N)n[nH]1	-6%	-14%	3%	-1	2%
Cc1ccnc2cc(Cl)c(Cl)cc12	/	/	-2%	/	/
Cc1cccc(NC(=O)CSc2cccc3cccnc23)c1C	-1%	?	1%	-4	8%
CC1=NOC(=O)/C1=C/c1ccc(O)c(Cl)c1	-19%	?	-2%	1	-13%
Cc1ccc2nc(/C(C#N)=C\c3ccc(N4CCOCC4)o3)[nH]c2c1	-12%	69%	?	-1	-15%
C=CCOc1ccccc1C(=O)/C=C1/C(=O)Nc2ccccc21	22µM*	?	?	-14	3%
COc1ccc(NS(=O)(=O)c2ccc(NC(C)=O)cc2)c(OC)c1	?	24µM*	-12%	4	3%
CN(C(=O)c1ccco1)c1nc(-c2ccc(Cl)cc2)cs1	?	0%	3%	-10	1%
O=C(N/N=C/c1ccc(N2CCCCC2)o1)c1ccccc1[N+](=O)[O-]	40µM*	-26%	?	6	?
CCOC(=O)c1sc(NS(=O)(=O)c2ccccc2)nc1C	4%	-8%	-4%	2	-4%
Nc1ccc2c(c1)C(=O)N(c1ccc3ccccc3c1)C2=O	-9%	/	-5%	/	/
O=C1NC(=O)C(c2cn(-c3ccccc3)nc2-c2ccc(F)cc2)N1 (stereo not drawn)	?	5.3µM*	0%	-1	0%
Clc1ccc(-c2nnc(C34CC5CC(CC(C5)C3)C4)o2)cn1	-9%	19µM*	3%	-9	0%
O=C(O)C1CCCCC1C(=O)NCc1ccc(Cl)c(Cl)c1 (stereo not drawn)	-5%	30µM*	3%	-2	5%
Cc1nnc(NC(=O)c2nc(S(=O)(=O)Cc3ccccc3C)ncc2Cl)s1	35µM*	?	?	-28	1%
Cc1ccc(C(=O)N/C(=C\c2ccc(F)cc2)C(=O)NCCCn2ccnc2)cc1	-10%	0%	-3%	-5	-5%
CC[C@]1(c2ccccc2)NC(=O)NC1=O	-3%	/	/	/	/
CCC(C)NC(=O)c1sc2nc(C)c(C(=O)Nc3ccc(C)cc3C)c(-c3ccccc3Cl)c2c1N (stereo not drawn)	10%	/	-1%	/	1%
Cc1c(Cc2ccccc2)sc(N)c1C(N)=O	/	/	/	-7	/
c1ccc(Nc2nc(N3CCCCC3)nc(N3CCCCC3)n2)cc1	-14%	21µM*	-1%	17	-1%
Cc1ccc([C@@H]2CC=C(C(=O)O)[C@H](c3ccc(C(C)(C)C)cc3)N2S(=O)(=O)c2ccc(C)cc2)cc1	-6%	27µM*	-2%	-20	-10%

Screening data: PubChem, National Center for Advancing Translational Sciences (NCATS)
